Sampled rows, rich in hits. Any-hit rate of the full collection: about 5.1%.
KDM4E inh: blocks human JMJD2E demethylase activity; JMJD2E catalytic domain, FDH-coupled NADH fluorescence (FDH is formaldehyde dehydrogenase); actives 1.6% (n = 230,000); AID 2147; Potency, µM (top dose mostly 57.1 µM), for inactives: top-dose activity change, negative = inhibition, usual class: inhibitors; B2RXH2; active = well fitted inhibition curve with a large enough effect, not every such curve was filed as active; inconclusive = small, poorly fitted or top-dose-only effect, or another doubt; inactive = no such curve, though single readings can be large or run the other way;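 also: potency is read from the fitted curve at half-maximal effect; 0% = wells with enzyme and -100% = buffer wells without enzyme; nearly all actives have a fitted effect of over 50% in size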
Target sequence (B2RXH2 1-337 limits assumed): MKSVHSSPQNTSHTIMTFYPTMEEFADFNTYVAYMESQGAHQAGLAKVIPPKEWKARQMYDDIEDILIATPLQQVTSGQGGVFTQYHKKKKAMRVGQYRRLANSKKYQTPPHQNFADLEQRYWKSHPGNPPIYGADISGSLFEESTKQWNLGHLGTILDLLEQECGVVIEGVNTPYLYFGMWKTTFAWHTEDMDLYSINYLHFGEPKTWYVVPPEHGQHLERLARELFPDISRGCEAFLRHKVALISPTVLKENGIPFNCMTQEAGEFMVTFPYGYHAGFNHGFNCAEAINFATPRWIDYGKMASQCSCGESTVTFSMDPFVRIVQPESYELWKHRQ
Tau FP inhib: blocks human tau fibril formation measured by polarization | P10636 | K18 P301L tau heparin fibrillization, Alexa594 FP, 6 h | Potency, µM (doses to about 57.7 µM), without a hit: at the highest dose activity, negative = inhibition, usual class: inhibitors | actives 0.39% (n = 280,000); also: potency is read from the fitted curve at half-maximal effect; nearly all actives have a fitted effect of over 55% in size
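Read-out: fluorescence polarization of Alexa 594-labeled tau (0.24 uM), 555 nm excitation, 632 nm emission. Mixtures held 15 uM unlabeled K18 P301L, compound and 20 uM heparin, pH 7 acetate buffer, incubated 6 hr at 37 C.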
Tau ThT inhib: inhibitors of human tau fibril formation, thioflavin T binding; recombinant tau K18 P301L, heparin-induced fibrillization, ThT fluorescence; Potency, µM (highest dose often 57.4 µM), for inactives: at the highest dose activity, negative = inhibition, most hits filed as inhibitors; actives 2.1% (n = 270,000); also: potency is read from the fitted curve at half-maximal effect; nearly all actives have a fitted effect of over 55% in size
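Fibril formation assay: tau K18 P301L at 15 uM with trace Alexa 594 label, heparin inducer 20 uM, pH 7 sodium acetate buffer, 37 C for 6 hr; endpoint ThT signal.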
Tau fluor counter: counter-screen for tau fibril formation inhibitors. tau K18 P301L Alexa594 fluorescence, heparin fibrillization. Potency, µM (top dose mostly 57.7 µM), for inactives: at the highest dose activity change, negative = decrease. actives 0.93% (n = 280,000). AID 1463; also: potency is read from the fitted curve at half-maximal effect; nearly all actives have a fitted effect of over 55% in size
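Human tau K18 P301L (15 uM unlabeled, 0.24 uM Alexa 594-labeled) in 100 mM sodium acetate pH 7 with 20 uM heparin, 6 hr at 37 C. ThT 30 uM added, 1 hr ambient; Alexa 594 FP and total fluorescence read at 555/632 nm.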
PNC inhibitor: perinucleolar compartment assembly inhibition | PC3M PTB-GFP, PNC prevalence imaging, 16 h; stronger effect = lower value | activity change (PNC), negative = inhibition, % at 10 µM | actives 3.1% (n = 140,000) | AID 2417;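 active = readout at or below -70, meaning at least 70% loss of cells showing the perinucleolar compartment, a nuclear body marking cancer cells; inconclusive = readout between -30 and a set limit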;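 also: plate controls were DMSO wells for no effect and camptothecin positive control wells for full effect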
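Compounds are pinned in duplicate onto adhered PC3M cells stably expressing GFP-tagged PTB and incubated 16 h at 37 C. Cells are then fixed, nuclei stained with Hoechst, and PNC-positive cells counted.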
NPSR antag: blocks cAMP signaling of the human neuropeptide S receptor | Potency, µM (series often up to 38.3 µM), for the others: at the highest dose activity change, negative = inhibition, usual class: inhibitors | Q6W5P4 | AID 1461 | CHO-NPSR cells, cAMP TR-FRET, antagonist mode | actives 1% (n = 220,000); also: potency is read from the fitted curve at half-maximal effect; nearly all actives have a fitted effect of over 50% in size
Target sequence (Q6W5P4 whole entry, looked up): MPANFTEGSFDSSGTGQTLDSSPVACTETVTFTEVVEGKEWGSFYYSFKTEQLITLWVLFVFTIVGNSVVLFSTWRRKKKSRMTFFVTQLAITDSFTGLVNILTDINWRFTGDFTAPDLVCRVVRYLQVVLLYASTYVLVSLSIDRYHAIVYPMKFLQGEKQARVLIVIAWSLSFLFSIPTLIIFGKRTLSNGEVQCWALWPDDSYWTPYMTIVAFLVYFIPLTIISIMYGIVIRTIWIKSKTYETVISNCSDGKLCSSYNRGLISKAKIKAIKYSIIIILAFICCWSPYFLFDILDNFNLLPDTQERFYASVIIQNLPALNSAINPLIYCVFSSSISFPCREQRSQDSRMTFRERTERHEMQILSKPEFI
An asterisk follows results filed as active; ? = inconclusive; / = no result given; ! = not active in a repeat; [ ] = another dose, or the depositor's remark. Unless noted, calls follow the shape of the dose curve; as a rule, active = well fitted curve in the direction sought with a large enough effect; inconclusive = small, poorly fitted or top-dose-only effect, or another doubt; inactive = no such curve, though single readings can be large; an effect the other way counts as inactive or inconclusive. Unless noted, % is scaled to controls: 0 for no effect and ±100 for the full control effect.

SMILES	KDM4E inh	Tau FP inhib	Tau ThT inhib	Tau fluor counter	PNC inhibitor	NPSR antag
CCN(c1ccccc1)S(=O)(=O)c1nnc(NC(=O)C(C)Oc2ccccc2)s1 (centres undefined)	/	7.0%	?	-19.3%	/	/
O=c1c(O)c(-c2ccc(O)cc2)oc2cc(O)cc(O)c12	?	8.2%	12.6µM*	?	/	/
O=C1/C(=C/c2cccnc2)SC(=S)N1Nc1ccccc1	-4.4%	?	28.2µM*	?	/	-6.4%[7.67 µM]
COC(=O)c1ccccc1S(=O)(=O)N(Cc1cc2ccc(OC)cc2[nH]c1=O)CC1CCCO1 (centres undefined)	-3.1%	0.0%	-3.1%	-6.0%	-97.9*	-12.4%[46.1 µM]
COc1cc(/C=C(\C#N)c2nc3ccccc3[nH]2)cc(Br)c1OCc1ccc(F)cc1	?	?	?	?	0.7	5.01µM*
CCn1c(C)cc(/C=C2/NC(=O)N(Cc3ccccc3F)C2=O)c1C	?	-9.9%	?	-28.0%	-4.0	-7.6%
Cc1cc(C)nc(NS(=O)(=O)c2ccc(NC(=O)c3ccc(N4C(=O)CCC4=O)cc3)cc2)n1	-1.9%	-4.2%	4.7%	7.7%	-101.5*	7.1%
Cc1c(C(=O)OCc2ccccc2)[nH]c2c1C(=O)CC(c1ccco1)C2 (centres undefined)	-12.8%	?	?	-14.6%	-82.0*	?
C/C=C/c1ccc(OCC(=O)O)c(OC)c1	-7.6%	-3.1%	-7.8%	-2.2%	/	-4.8%
O=C(C1CCCN(S(=O)(=O)c2cccc3nonc23)C1)N1CCN(c2cccc(C(F)(F)F)c2)CC1 (centres undefined)	/	?	-16.7%	-29.9%	/	/
CCC(c1nnc(SCC(=O)Nc2ccc(C(C)=O)cc2)n1C1CCCCC1)N(C)C (centres undefined)	7.6%	-1.4%	-4.8%	-4.8%	0.8	2.0%
COCCOC(=O)C1=C(C)OC(N)=C(C#N)C1c1ccco1 (centres undefined)	-1.6%	0.9%	-5.6%	0.8%	-100.0*	2.7%[46.1 µM]
Cc1ccc(N2CCN(S(=O)(=O)c3ccc4oc(=O)c5ncn(C)c5c4c3)CC2)c(C)c1	/	0.3%	1.0%	-0.4%	/	/
COc1ccccc1N1C(=O)C(Cl)=C(Nc2ccccc2O)C1=O	?	28.2µM*	12.6µM*	?	/	-13.6%
COc1ccc(Cl)cc1NC(=O)Cn1ccn(-c2cc(C)cc(C)c2)c(=O)c1=O	/	-5.5%	-2.7%	-0.1%	/	/
Oc1ccc(-c2csc(Nc3ncccn3)n2)cc1O	28.2µM*	18.0%	11.2µM*	?	/	-10.2%
COc1ccccc1CNc1ccc(N2CCCCC2)cc1	20µM*	?	22.4µM*	?	?	-10.4%[46.1 µM]
CCOC(=O)C1=C(c2ccccc2)O/C(=C(/C#N)C(F)(F)F)S1	-13.6%	?	15.8µM*	?	-5.7	7.94µM*
COC(=O)/C(=C\c1ccc(O)cc1)c1nc2ccccc2[nH]1	?	7.2%	?	-11.0%	/	0.2%
CCc1ccc(S(=O)(=O)ON2C(=O)c3ccccc3C2=O)cc1	?	?	15.8µM*	-13.1%	/	-32.0%
CCN(CC)CCNC(=O)c1ccc(-c2nc(CS(=O)(=O)c3ccc(C)cc3)c(C)o2)cc1	/	?	9.1%	-4.0%	/	/
COc1ccc2nc(NC(=O)c3cc(=O)c4cc(C)cc(C)c4o3)sc2c1	/	-7.6%	?	-15.7%	/	/
COc1ccc(NC(=O)/C(C#N)=C/c2ccc(Br)o2)cc1	-2.9%	-1.6%	?	-16.1%	-1.1	-8.3%[46.1 µM]
CCOC(=O)N1CCc2c(sc(NCc3cccs3)c2C(=O)Nc2cc(Cl)ccc2OC)C1	/	2.6%	?	?	/	/
Cc1ccc(OCC(=O)Nc2nnn(C)n2)c(C)c1	2.4%	6.8%	9.7%	4.5%	-22.3	-5.0%[46.1 µM]
SMILES	KDM4E inh	Tau FP inhib	Tau ThT inhib	Tau fluor counter	PNC inhibitor	NPSR antag
Cn1c(COc2ccc(Br)cc2)nnc1SC1CCc2ccccc2C1=O (centres undefined)	?	?	31.6µM*	?	?	-47.3%
C=CCc1cccc(/C=N/NC(=O)c2ccccc2OC)c1O	31.6µM*	-1.3%	-3.3%	-28.3%	/	-40.6%
COc1ccc(-c2sc(NC(C)=O)nc2-c2ccccc2)cc1	-29.7%	?	-5.5%	?	?	5.4%
S=C(NCc1cccnc1)Nc1ccc(Oc2ccc(Cl)cc2)cc1	-12.0%	?	-19.1%	12.6µM*[quencher]	/	24.1%
Cc1c(Cl)cccc1NC(=O)CN1C(=O)COc2ccc(S(=O)(=O)N3CCOCC3)cc21	/	-4.6%	4.8%	-2.4%	/	/
Cc1ccc(OCCN2CCN(CC(O)Cn3c4ccccc4c4ccccc43)CC2)cc1 (centres undefined)	8.91µM*	-5.7%	?	-28.1%	64.6	-42.0%
CN=C(Nc1cc(Cl)ccc1Cl)SC1CC(=O)N(c2ccc(C(=O)OC)cc2)C1=O (centres undefined)	-2.8%	28.2µM*	6.8%	?	-21.2	?
CCn1c(SCC(=O)NC2CCS(=O)(=O)C2)nnc1-c1ccccc1 (centres undefined)	-2.1%	4.0%	-4.3%	5.8%	/	8.1%
CC(C)COCC(CN(Cc1ccccc1)c1ccccc1)N1CCCC1 (centres undefined)	14.1µM*!	-9.0%	?	-21.9%	/	?
Cc1c(C(=O)Nc2ccc3c4c(cccc24)CC3)cccc1[N+](=O)[O-]	2.4%	5.9%	0.6%	4.6%	29.8	-19.8%
Cc1ccc(N=Cc2nc(/C=C/c3cccc([N+](=O)[O-])c3)oc2O)cc1	-7.1%	12.0%	1.41µM*	-15.7%	27.6	-6.0%[46.1 µM]
COc1ccc(Cl)cc1NC(=O)Cn1cc2c(n1)CCC(C)C2 (centres undefined)	/	-4.5%	0.3%	-17.1%	/	/
CCC/C=N/NC(=O)c1[nH]c2c([N+](=O)[O-])cccc2c1C	38.2%	5.3%	?	-15.2%	-112.6*	1.8%
CCOc1ccc(NC(=O)c2c(NCc3cccs3)sc3c2CCCCC3)cc1	/	-4.3%	?	?	/	/
CCOC(=O)c1cc(NC(=O)Nc2ccccc2Cl)c(C)nc1C	-14.3%	?	7.9%	-22.1%	/	-18.1%
CN(C)CCCN1C(=O)C(=O)/C(=C(/O)c2ccc3c(c2)OCCO3)C1c1ccco1 (centres undefined)	1.3%	-1.4%	-1.1%	-0.5%	-86.0*	3.5%[46.1 µM]
NCCc1nnc(SCc2c(Cl)cccc2Cl)o1	1.3%	0.5%	-5.6%	-4.9%	/	6.4%[7.67 µM]
C/C(=N\NC(=O)c1cccc(N/N=C(\C)c2ccco2)c1)c1ccco1	-4.6%	14.9%	?	-27.6%	/	-10.7%
CN1C2C=C3C(C#N)=C(N)C(C#N)(C#N)[C@H](c4c(F)cccc4F)[C@H]3C1CC2 (some centres undefined)	?	?	14.1µM*	-19.3%	-13.5	-13.1%[46.1 µM]
c1ccc(CSc2nnc(-c3ccco3)n2Cc2ccco2)cc1	-1.3%	-12.6%	?	-24.8%	-10.5	-23.0%[46.1 µM]
Nc1ccc(N)c(C(=O)O)c1	-5.8%	?	14.1µM*	?	/	-18.0%
Cn1c(N=NC(=O)c2ccccc2)c(O)c2ccccc21	7.2%	-9.4%	12.6µM*	?	-86.1*	-39.7%

Source: PubChem (National Center for Advancing Translational Sciences (NCATS))
